Each structure is given as a SMILES string. Records with an inconclusive call do not appear. Where a call stands in place of a potency, no number is given. A number with no mark means an inactive call. The source made the active and inactive calls. The call rests on the fitted dose curve; in most records, active means well fitted curve in the direction sought with a large enough effect in the repeat runs; inconclusive means weak or mixed curves; inactive means no such curve, though single readings can be large; an effect the other way counts as inactive or inconclusive.

The record followed here is PubChem BioAssay (Tox21).

The nature of the first test: A CellTox Green Cytotoxicity Assay to monitor cytotoxicity in HepG2 cells - 16 hour (AID 1224876). Further: nearly all actives have a fitted effect of over 45% in size. Further: potency means the concentration at half of the fitted maximal effect. The settings on record: CellTox Green fluorescence; series mostly up to 76.8 µM. The procedure, abridged: (§1)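 Cells and non-lytic dye reagent are dispensed together (600 HepG2 cells/well) and incubated 5 h before DMSO compound transfer. Kinetic fluorescence is then recorded in the same wells during 40 h at 37 C.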
Consider `CCS(=O)(=O)c1ccc(OC)c(C(=O)OC)c1`, for which the Potency entry was “inactive”.
In the case of `Brc1c(NC2=NCCN2)ccc2nccnc12`, the Potency entry was “inactive”.
On to `COC(=O)CC(C)=O`, for which the Potency result is “inactive”.
Same read-out and setting: the result for `NC(=O)c1ccc(N)cc1` reads “inactive”; that for `Cc1cnc(NS(=O)(=O)c2ccc(N)cc2)nc1`, “inactive”; that for `COc1nc(N)nc2c1ncn2[C@@H]1O[C@H](CO)[C@@H](O)[C@@H]1O`, “inactive”.
Still for that read-out and setting: to `CC(C)CNCC(C)C` belongs “inactive”; to `O=C(c1ccccc1)C1CCCCC1`, 43.6 µM (active); to `CN1CCCC1`, “inactive”.
Still for that read-out and setting: to `CC(C)(O)C(=O)c1ccccc1` belongs “inactive”.
Take `COC(=O)c1ccc(C)cc1C1=NC(C)(C(C)C)C(=O)N1` (centres undefined): the Potency entry is “inactive”.
On the same count and under the same terms, to `CCCCC(CC)COC(=O)c1ccccc1O` (centres undefined) belongs “inactive”; to `Nc1cc(=O)[nH]c(N)n1`, “inactive”.
Same read-out and setting: to `c1ccc([C@H]2CN3CCSC3=N2)cc1` belongs “inactive”.
Take `CCOC(=O)CCC(C)=O`: the Potency result is “inactive”.
The same measure, in the same setting: to `COc1ccc2c(c1)CCCC2=O` belongs “inactive”; to `C[C@H](NC(CCc1ccccc1)C(=O)O)C(=O)N1CCC[C@H]1C(=O)O` (some centres undefined), “inactive”.
`CC(=O)OCC(=O)[C@@]1(O)CCC2C3CCC4=CC(=O)CC[C@]4(C)C3[C@@H](O)C[C@@]21C` (some centres undefined): the Potency result was “inactive”.
As to `C[C@](N)(Cc1ccc(O)cc1)C(=O)O`, the cytotoxicity increase was -1.17% [at 6.97 µM].
In the case of `COC(=O)NN`, the Potency entry is “inactive”.
Turning to `CCCCCOC(=O)CCCCC`, the Potency entry is “inactive”.
For `CCCCCCCCCCCCCC=O`, the cytotoxicity increase was 1.97% [at 6.97 µM].
`CC(=O)N(CC(O)CO)c1c(I)c(C(=O)NCCO)c(I)c(C(=O)NCC(O)CO)c1I` (centres undefined): the Potency result was “inactive”.
As for `CN1CC(=O)NC1=N`, the Potency result was “inactive”.
For the compound `NC(=O)c1cn(Cc2c(F)cccc2F)nn1`, the Potency result was “inactive”.
Take `Cc1[nH]c(=O)c(C#N)cc1-c1ccc2nccn2c1`: the Potency entry was “inactive”.
Take `FC1(F)C(F)(F)C(F)(F)C2(F)C(F)(F)C(F)(F)C(F)(F)C(F)(F)C2(F)C1(F)F` (centres undefined): the Potency result is “inactive”.
For the compound `C=C1CC[C@H]2C[C@@H]1C2(C)C`, the Potency result is “inactive”.
Still for that read-out and setting: to `CN1C(=O)N(C)C(O)C1O` (centres undefined) belongs “inactive”; to `CCN(CC)CCOCCOC(=O)C1(c2ccccc2)CCCC1`, “inactive”.
The same measure, in the same setting: to `CCC(C)C1CCCCC1=O` (centres undefined) belongs “inactive”.
The same measure, in the same setting: to `CC(C)NC(=O)NC(C)C` belongs “inactive”.

A short description of another test: qHTS RealTime-Glo MT Cell Viability Assay in HepG2 cells - 32 hour (AID 1224877). Further: nearly all actives have a fitted effect of over 55% in size. Particulars: RealTime-Glo luminescence; series mostly up to 76.8 µM. The procedure, abridged: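 HepG2 suspension premixed with RealTime-Glo reagents is plated at 600 cells per well and left 5 h at 37 C/5% CO2. Compounds in DMSO then go in, and bioluminescence reflecting viable cell number is recorded over 40 h.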
Background: qHTS replaces the single test concentration by a dilution series.
Consider `Brc1c(NC2=NCCN2)ccc2nccnc12`, for which the Potency entry was “inactive”.
Still for that read-out and setting: the result for `NC(=O)c1ccc(N)cc1` reads “inactive”.
On the same count and under the same terms, the result for `Cc1cnc(NS(=O)(=O)c2ccc(N)cc2)nc1` reads “inactive”.
Still for that read-out and setting: the result for `COc1nc(N)nc2c1ncn2[C@@H]1O[C@H](CO)[C@@H](O)[C@@H]1O` reads “inactive”; that for `CC(C)CNCC(C)C`, “inactive”; that for `O=C(c1ccccc1)C1CCCCC1`, “inactive”.
For `CC(C)(O)C(=O)c1ccccc1`, the Potency result was “inactive”.
On the same count and under the same terms, the result for `Nc1cc(=O)[nH]c(N)n1` reads “inactive”; that for `c1ccc([C@H]2CN3CCSC3=N2)cc1`, “inactive”; that for `COC(=O)NN`, “inactive”.
Turning to `CCCCCCCCCCCCCC=O`, the activity change, negative = cytotoxic was -9.48% [at 6.97 µM].
As to `CC(=O)N(CC(O)CO)c1c(I)c(C(=O)NCCO)c(I)c(C(=O)NCC(O)CO)c1I` (centres undefined), the Potency entry is “inactive”.
Consider `Cc1[nH]c(=O)c(C#N)cc1-c1ccc2nccn2c1`, for which the Potency result was “inactive”.
On the same count and under the same terms, the result for `FC1(F)C(F)(F)C(F)(F)C2(F)C(F)(F)C(F)(F)C(F)(F)C(F)(F)C2(F)C1(F)F` (centres undefined) reads “inactive”.
The same measure, in the same setting: the result for `CCN(CC)CCOCCOC(=O)C1(c2ccccc2)CCCC1` reads “inactive”; that for `C=C[Si](OC(=C)C)(OC(=C)C)OC(=C)C`, “inactive”.

A further test in a line: A CellTox Green Cytotoxicity Assay to monitor cytotoxicity in HepG2 cells - 24 hour (AID 1224878). Further: nearly all actives have a fitted effect of over 45% in size. Further: potency means the concentration at half of the fitted maximal effect. Particulars: CellTox Green fluorescence; series mostly up to 76.8 µM. In outline:
as §1
Turning to `CCS(=O)(=O)c1ccc(OC)c(C(=O)OC)c1`, the Potency result was “inactive”.
On the same count and under the same terms, the result for `Brc1c(NC2=NCCN2)ccc2nccnc12` reads “inactive”; that for `COC(=O)CC(C)=O`, “inactive”.
On the same count and under the same terms, the result for `NC(=O)c1ccc(N)cc1` reads “inactive”.
Turning to `Cc1cnc(NS(=O)(=O)c2ccc(N)cc2)nc1`, the Potency result was “inactive”.
Still for that read-out and setting: the result for `COc1nc(N)nc2c1ncn2[C@@H]1O[C@H](CO)[C@@H](O)[C@@H]1O` reads “inactive”; that for `CC(C)CNCC(C)C`, “inactive”.
Same read-out and setting: the result for `O=C(c1ccccc1)C1CCCCC1` reads 49 µM (active); that for `CCCCC(CC)COC(=O)c1ccccc1O` (centres undefined), “inactive”; that for `Nc1cc(=O)[nH]c(N)n1`, “inactive”.
On the same count and under the same terms, the result for `c1ccc([C@H]2CN3CCSC3=N2)cc1` reads “inactive”.
Regarding `COc1ccc2c(c1)CCCC2=O`, the Potency entry is “inactive”.
Still for that read-out and setting: to `C[C@H](NC(CCc1ccccc1)C(=O)O)C(=O)N1CCC[C@H]1C(=O)O` (some centres undefined) belongs “inactive”; to `CC(=O)OCC(=O)[C@@]1(O)CCC2C3CCC4=CC(=O)CC[C@]4(C)C3[C@@H](O)C[C@@]21C` (some centres undefined), “inactive”.
For the compound `C[C@](N)(Cc1ccc(O)cc1)C(=O)O`, the cytotoxicity is -1.48% [at 6.97 µM].
Consider `COC(=O)NN`, for which the Potency entry was “inactive”.
Regarding `CCCCCCCCCCCCCC=O`, the cytotoxicity was 1.56% [at 6.97 µM].
For `CC(=O)N(CC(O)CO)c1c(I)c(C(=O)NCCO)c(I)c(C(=O)NCC(O)CO)c1I` (centres undefined), the Potency entry is “inactive”.
Consider `NC(=O)c1cn(Cc2c(F)cccc2F)nn1`, for which the Potency entry was “inactive”.
Still for that read-out and setting: to `Cc1[nH]c(=O)c(C#N)cc1-c1ccc2nccn2c1` belongs “inactive”.
Same read-out and setting: to `FC1(F)C(F)(F)C(F)(F)C2(F)C(F)(F)C(F)(F)C(F)(F)C(F)(F)C2(F)C1(F)F` (centres undefined) belongs “inactive”.
The same measure, in the same setting: to `C=C1CC[C@H]2C[C@@H]1C2(C)C` belongs “inactive”; to `CN1C(=O)N(C)C(O)C1O` (centres undefined), “inactive”.
For `CCN(CC)CCOCCOC(=O)C1(c2ccccc2)CCCC1`, the Potency result is “inactive”.
On the same count and under the same terms, to `CCC(C)C1CCCCC1=O` (centres undefined) belongs “inactive”.
The same measure, in the same setting: to `C=C[Si](OC(=C)C)(OC(=C)C)OC(=C)C` belongs “inactive”.
